Data: PubChem BioAssay AID1159580 (chemical genetic matrix, 2015)
The whole screen tested about 5,500 compounds, of which about 2,000 (36%) were called active. About 18% were inconclusive and are not listed. Cut-off read from the data, not from the text of the source: active = normalized growth mostly below about 0.91 (no sharp cut-off); inconclusive = no clear call, values can overlap the other calls; inactive = mostly above about 0.92. This is one part of the list.

Assay: chemical genetic growth profiling, strain panel (AID 1159580);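 note: tested at 20 µM; growth read once vehicle control cultures reached saturation at 30 °C; 1 = growth at the plate median or of vehicle wells; lower values mean less growth of the strain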
Conditions: growth OD

Measured: normalized growth

CC(C)CCCC(C)[C@H]1CCC2C3C(=O)C=C4C[C@@H](O)CC[C@]4(C)C3CC[C@@]21C (stereo partly drawn)
inactive: S. cerevisiae deletion strains, locus YJL187C, strain SWE1, stronger effect = lower value 1 | S. cerevisiae deletion strains, locus YJR043C, strain POL32, stronger effect = lower value 1.01 | S. cerevisiae deletion strains, locus YJR066W, strain TOR1, stronger effect = lower value 0.948 | S. cerevisiae deletion strains, locus YKL009W, strain mrt4, stronger effect = lower value 1.07 | S. cerevisiae deletion strains, locus YKL068W, stronger effect = lower value 1.01 | S. cerevisiae deletion strains, locus YKL085W, strain MDH1 (second series), stronger effect = lower value 1.03 | S. cerevisiae deletion strains, locus YKL085W, strain MDH1, stronger effect = lower value 1.03 | S. cerevisiae deletion strains, locus YKL160W, strain elf1, stronger effect = lower value 0.981 | S. cerevisiae deletion strains, locus YKR001C, strain vps1, stronger effect = lower value 1.05 | S. cerevisiae deletion strains, locus YKR026C, strain gcn3, stronger effect = lower value 0.996 | S. cerevisiae deletion strains, locus YKR091W, strain srl3, stronger effect = lower value 1 | S. cerevisiae deletion strains, locus YLL001W, strain dnm1, stronger effect = lower value 0.998 | S. cerevisiae deletion strains, locus YLL026W, stronger effect = lower value 1.01 | S. cerevisiae deletion strains, locus YLL041C, strain sdh2, stronger effect = lower value 0.991 | S. cerevisiae deletion strains, locus YLR027C, strain aat2, stronger effect = lower value 0.989 | S. cerevisiae deletion strains, locus YLR039C, strain RIC1, stronger effect = lower value 1.08 | S. cerevisiae deletion strains, locus YLR058C, strain SHM2, stronger effect = lower value 1.06 | S. cerevisiae deletion strains, locus YLR102C, strain apc9, stronger effect = lower value 1.03 | S. cerevisiae deletion strains, locus YLR113W, strain HOG1, stronger effect = lower value 0.975 | S. cerevisiae deletion strains, locus YLR221C, strain rsa3, stronger effect = lower value 0.981 | S. cerevisiae deletion strains, locus YLR258W, strain gsy2, stronger effect = lower value 1.02 | S. cerevisiae deletion strains, locus YLR262C, strain YPT6 (second series), stronger effect = lower value 0.972 | S. cerevisiae deletion strains, locus YLR262C, strain YPT6, stronger effect = lower value 1.09 | S. cerevisiae deletion strains, locus YLR268W, strain sec22, stronger effect = lower value 1.07 | S. cerevisiae deletion strains, locus YLR320W, strain mms22, stronger effect = lower value 1.03 | S. cerevisiae deletion strains, locus YLR330W, strain CHS5, stronger effect = lower value 1.02 | S. cerevisiae deletion strains, locus YLR342W, strain FKS1 (second series), stronger effect = lower value 1.07 | S. cerevisiae deletion strains, locus YLR342W, strain FKS1, stronger effect = lower value 1 | S. cerevisiae deletion strains, locus YLR357W, strain rsc2, stronger effect = lower value 1.06 | S. cerevisiae deletion strains, locus YLR370C, strain arc18, stronger effect = lower value 0.984 | S. cerevisiae deletion strains, locus YLR371W, strain rom2, stronger effect = lower value 1.03 | S. cerevisiae deletion strains, locus YLR384C, strain iki3, stronger effect = lower value 0.997 | S. cerevisiae deletion strains, locus YLR418C, strain cdc73, stronger effect = lower value 1.04 | S. cerevisiae deletion strains, locus YML016C, strain PPZ1, stronger effect = lower value 1.03 | S. cerevisiae deletion strains, locus YML032C, strain rad52, stronger effect = lower value 1.02 | S. cerevisiae deletion strains, locus YML120C, strain ndi1, stronger effect = lower value 0.965 | S. cerevisiae deletion strains, locus YML124C, strain tub3, stronger effect = lower value 1.02 | S. cerevisiae deletion strains, locus YMR058W, strain fet3, stronger effect = lower value 0.992 | S. cerevisiae deletion strains, locus YMR078C, strain ctf18, stronger effect = lower value 1.05 | S. cerevisiae deletion strains, locus YMR125W, strain sto1, stronger effect = lower value 1.01 | S. cerevisiae deletion strains, locus YMR129W, stronger effect = lower value 0.989 | S. cerevisiae deletion strains, locus YMR205C, strain PFK2, stronger effect = lower value 1.05 | S. cerevisiae deletion strains, locus YMR223W, strain ubp8, stronger effect = lower value 1.02 | S. cerevisiae deletion strains, locus YMR231W, strain pep5, stronger effect = lower value 1 | S. cerevisiae deletion strains, locus YMR307W, strain GAS1, stronger effect = lower value 1.11 | S. cerevisiae deletion strains, locus YNL067W, strain RPL9B, stronger effect = lower value 1.02 | S. cerevisiae deletion strains, locus YNL071W, strain lat1, stronger effect = lower value 0.993 | S. cerevisiae deletion strains, locus YNL183C, strain NPR1, stronger effect = lower value 0.937 | S. cerevisiae deletion strains, locus YNL209W, strain ssb2, stronger effect = lower value 1 | S. cerevisiae deletion strains, locus YNL233W, strain BNI4, stronger effect = lower value 1.02 | S. cerevisiae deletion strains, locus YNL248C, strain rpa49, stronger effect = lower value 0.934 | S. cerevisiae deletion strains, locus YNL250W, strain rad50, stronger effect = lower value 1.03 | S. cerevisiae deletion strains, locus YNL271C, strain bni1, stronger effect = lower value 1.05 | S. cerevisiae deletion strains, locus YNL298W, strain CLA4, stronger effect = lower value 1.04 | S. cerevisiae deletion strains, locus YNL307C, strain MCK1, stronger effect = lower value 1.05 | S. cerevisiae deletion strains, locus YNL322C, strain KRE1 (second series), stronger effect = lower value 0.98 | S. cerevisiae deletion strains, locus YNR049C, strain mso1, stronger effect = lower value 0.996 | S. cerevisiae deletion strains, locus YNR052C, strain pop2, stronger effect = lower value 1.03 | S. cerevisiae deletion strains, locus YOL012C, strain htz1 1.19 | S. cerevisiae deletion strains, locus YOL147C, strain pex11, stronger effect = lower value 1.01 | S. cerevisiae deletion strains, locus YOR001W, strain rrp6, stronger effect = lower value 0.994 | S. cerevisiae deletion strains, locus YOR061W, strain CKA2, stronger effect = lower value 1.05 | S. cerevisiae deletion strains, locus YOR069W, strain VPS5, stronger effect = lower value 1.02 | S. cerevisiae deletion strains, locus YOR070C, strain gyp1, stronger effect = lower value 0.999 | S. cerevisiae deletion strains, locus YOR080W, strain dia2, stronger effect = lower value 1.04 | S. cerevisiae deletion strains, locus YOR083W, strain WHI5, stronger effect = lower value 0.969 | S. cerevisiae deletion strains, locus YOR106W, strain vam3, stronger effect = lower value 0.978 | S. cerevisiae deletion strains, locus YOR136W, strain idh2, stronger effect = lower value 1.04 | S. cerevisiae deletion strains, locus YOR144C, strain elg1, stronger effect = lower value 1.02 | S. cerevisiae deletion strains, locus YOR184W, strain ser1, stronger effect = lower value 1.06 | S. cerevisiae deletion strains, locus YOR231W, strain MKK1, stronger effect = lower value 1 | S. cerevisiae deletion strains, locus YOR265W, strain rbl2, stronger effect = lower value 0.996 | S. cerevisiae deletion strains, locus YOR270C, strain vph1, stronger effect = lower value 0.907 | S. cerevisiae deletion strains, locus YOR290C, strain snf2, stronger effect = lower value 1.07 | S. cerevisiae deletion strains, locus YOR316C, strain cot1, stronger effect = lower value 1.04 | S. cerevisiae deletion strains, locus YPL051W, strain arl3, stronger effect = lower value 0.981 | S. cerevisiae deletion strains, locus YPL055C, strain LGE1, stronger effect = lower value 1.05 | S. cerevisiae deletion strains, locus YPL078C, strain atp4, stronger effect = lower value 0.935 | S. cerevisiae deletion strains, locus YPL106C, strain sse1, stronger effect = lower value 1.08 | S. cerevisiae deletion strains, locus YPL240C, strain hsp82, stronger effect = lower value 0.985 | S. cerevisiae deletion strains, locus YPL241C, strain CIN2, stronger effect = lower value 1.01 | S. cerevisiae deletion strains, locus YPL256C, strain CLN2, stronger effect = lower value 0.989 | S. cerevisiae deletion strains, locus YPR119W, strain clb2, stronger effect = lower value 1.03 | S. cerevisiae deletion strains, locus YPR141C, strain kar3, stronger effect = lower value 1.03 | S. cerevisiae deletion strains, locus YPR163C, strain tif3, stronger effect = lower value 1.03 | S. cerevisiae deletion strains, locus YPR167C, strain met16, stronger effect = lower value 1.04 | S. cerevisiae deletion strains, strain wtn01, stronger effect = lower value 1.03 | S. cerevisiae strains, strain wild type, stronger effect = lower value 1.02
